Screens: PubChem, National Center for Advancing Translational Sciences (NCATS)
Rows were chosen to be rich in hits. Some 9.3% of all compounds tested hit in one or more screens of this group.
ELG1 DNA repair: ELG1-dependent DNA repair inhibition; HEK293T ELG1-luciferase reporter, luminescence, 16 h; DNA damage induced by 5-fluorouridine; Potency, µM (doses to about 46.1 µM), without a hit: top-dose activity change, negative = inhibition, usual class: inhibitors; hit rate 2.3% among 330,000; AID 504467; note: % is set by controls: 0 for no effect and ±100 for the full control effect; nearly all actives have a fitted effect of over 55% in size
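Reporter activity after DNA damage by 5-fluorouridine is monitored. Compound-treated cells incubate 16 hr at 37 °C, then ONE-Glo is added for 30 min before luminescence reading.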
FLuc modulator: counter-screen for miR-21 project: firefly luciferase inhibitors or activators; hit rate 6.9% among 360,000; purified FLuc, Km substrates, luminescence inhibition; AID 588342; Potency, µM (top dose mostly 57.5 µM), without a hit: at the highest dose activity change, negative = inhibition, actives largely listed as inhibitors; P08659;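 note: plate controls were vehicle for no effect and reference inhibitor for full effect; nearly all actives have a fitted effect of over 55% in size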
Target sequence (P08659 whole entry, looked up): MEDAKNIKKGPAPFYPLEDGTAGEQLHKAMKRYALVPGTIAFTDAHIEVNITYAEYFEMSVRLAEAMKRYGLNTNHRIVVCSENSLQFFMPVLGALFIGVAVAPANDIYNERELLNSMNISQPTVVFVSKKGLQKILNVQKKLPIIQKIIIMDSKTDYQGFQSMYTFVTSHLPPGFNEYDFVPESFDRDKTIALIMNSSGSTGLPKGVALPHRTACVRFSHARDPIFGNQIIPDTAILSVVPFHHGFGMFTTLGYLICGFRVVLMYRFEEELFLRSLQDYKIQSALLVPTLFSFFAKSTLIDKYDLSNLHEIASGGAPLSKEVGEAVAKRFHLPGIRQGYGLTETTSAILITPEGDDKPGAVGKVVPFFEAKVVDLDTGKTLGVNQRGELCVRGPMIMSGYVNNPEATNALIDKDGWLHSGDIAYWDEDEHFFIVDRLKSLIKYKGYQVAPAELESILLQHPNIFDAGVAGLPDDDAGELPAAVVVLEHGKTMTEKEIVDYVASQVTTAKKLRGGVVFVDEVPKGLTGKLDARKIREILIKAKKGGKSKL
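Biochemical qHTS of compounds, final roughly 60 µM downward over six points, against 10 nM purified firefly luciferase using Km concentrations of substrates (10 uM D-luciferin, 10 uM ATP) in Tris acetate pH 7.5 buffer; luminescence output.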
NPC1 promoter act: activates the NPC1 promoter | Huh7 NPC1 promoter luciferase reporter, 24 h | Potency, µM (doses to about 9.22 µM), inactives show at the top dose activation, actives largely listed as activators | hit rate 2.4% among 320,000; note: % of control where 0% means no effect; nearly all actives have a fitted effect of over 60% in size
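Compounds in DMSO were transferred onto Huh7 NPC1-luciferase reporter cells pre-incubated 2 h; after 24 h at 37 °C, Amplite reagent was dispensed and luminescence recorded 10 min later.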
SMN2 splice enh: increases expression of the SMN2 splice variant | HEK293 SMN2-luciferase splicing reporter, luminescence, 30-36 h | Potency, µM (highest dose often 46.1 µM), for the others: top-dose activity change, positive = activation, usual class: activators | hit rate 2.8% among 210,000 | AID 1458; note: % of control where 0% means no effect; nearly all actives have a fitted effect of over 55% in size
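HEK293 cells carry an SMN2 […]–luciferase reporter in which exon 7 inclusion puts luciferase in frame. Cells were plated 10-12 h before compound addition, then incubated 30-36 h at 37C. ONE-Glo luminescence was read; sodium butyrate at 4.5 mM final served as control.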
Rab9 promoter act: activates the Rab9 promoter; Potency, µM (highest dose often 9.22 µM), inactives show at the top dose activation, negative = inhibition, usual class: activators; hit rate 2.8% among 320,000; Huh7 Rab9 promoter-luciferase reporter, luminescence, 24 h; note: % of control where 0% means no effect; nearly all actives have a fitted effect of over 60% in size
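Luciferase signal after 10 min detection reagent at ambient indicates Rab9 promoter upregulation; stably transfected Huh7 cells were treated 24 h with compound in DMSO at 37 °C, 5% CO2.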
ELG1 genotox: inducers of genotoxicity in HEK293T ELG1-luciferase cells; hit rate 1.3% among 330,000; AID 504466; HEK293T ELG1-luciferase reporter, luminescence, 16 h; Potency, µM (doses to about 46 µM), inactives show at the top dose activity change, positive = activation, actives largely listed as activators; note: % of control where 0% means no effect; nearly all actives have a fitted effect of over 60% in size
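HEK293T cells expressing luciferase-tagged ELG1 were treated with compound or DMSO for 16 hr at 37°C. Luciferase activity was then read after 30 min with ONE-Glo at room temperature; rising signal flags genetic stress.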
Numbers without * were called inactive; ? = inconclusive; · = not tested or not shown; [ ] = another dose, or the depositor's remark. Calls come from the whole dose curve; as a rule, active = well fitted curve in the direction sought with a large enough effect; inconclusive = small, poorly fitted or top-dose-only effect, or another doubt; inactive = no such curve, though single readings can be large; an effect the other way counts as inactive or inconclusive. Potency is the fitted concentration of half-maximal effect.

SMILES | ELG1 DNA repair | FLuc modulator | NPC1 promoter act | SMN2 splice enh | Rab9 promoter act | ELG1 genotox
CC1(C)NC(=O)N(CCCOc2ccc(Br)cc2Cl)C1=O | ? | 11µM* | 2.8µM* | ? | ? | 15µM*
CCc1ccc(NC(=O)c2ccc3ncsc3c2)cc1 | ? | 2.7µM* | 1.4µM* | 8.9µM* | 3.5µM* | ?
CCCc1cc(C(=O)Nc2sc(C)c(CC)c2C#N)no1 | 24% | -14% | 6% | 6% | 0% | 7%
COC(=O)c1[nH]c2cc(OC)c(OC)cc2c1NC(=O)c1cccc(OC)c1 | ? | 5.4µM* | 15% | -13% | 13% | -1%
COc1ccc(CNC(=O)c2ccc(N3CCOCC3)c([N+](=O)[O-])c2)cc1 | -20% | -4% | -1% | -14% | 5% | 1%
Cc1nnc(C)n1/N=C/c1cc2ccccc2nc1Cl | 4% | -3% | -1% | 17% | -4% | 5%
CCN(CC)c1ccc(/C=C2/SC(=O)N(C(C)C)C2=O)o1 | ? | 21µM* | 26% | 21% | 24% | -13%
CC(=O)c1ccc(NC(=O)c2cc3sccc3n2Cc2ccc(Cl)cc2)cc1 | · | 5% | · | -2% | · | ·
Cc1ccc(-n2c(C)cc(/C=N/NC(=O)c3ccc(CN4CCOCC4)cc3)c2C)cc1 | -3% | 15µM* | -3% | -32% | -1% | -7%
CCc1nc2sc3c(=O)[nH]cnc3c2c2c1CSC(C)(C)C2 | ? | -1% | -2% | · | -3% | 7%
COc1ccc(O)c(/C=C(\C#N)C(=O)Nc2ccccn2)c1 | 6% | 2.4µM* | -2% | · | -2% | 17%
CCOc1cc(/C=C(\C#N)c2nc3ccccc3[nH]2)ccc1OC(C)C(=O)O (configuration not stated) | 13% | 27µM* | 1% | · | -5%[1.84 µM] | 0%
COC(=O)C1=C(N)Oc2cc(C)[nH]c(=O)c2C1c1ccccc1OC (configuration not stated) | 0% | -1% | -5% | · | -1% | -7%
CC(C)C(NC(=O)c1ccccc1F)C(=O)OCC(=O)c1ccc(F)cc1 (configuration not stated) | 3% | 3µM* | 1% | -2% | ? | 7%
Fc1ccccc1-c1nc(-c2cnccc2C(F)(F)F)no1 | ? | ? | 1% | · | 10% | -11%
CCN(CC)c1ccc2c(C)c(-c3ccc(N)cc3)c(=O)oc2c1 | 16% | 24µM* | 23% | ? | 24% | 6%
CN1CCN(c2oc(/C=C/c3ccc(F)cc3)nc2C#N)CC1 | · | -6% | · | -11% | · | ·
Nc1c(-c2cccs2)cnc2c(-c3ccc(F)cc3)cnn12 | ? | 0.48µM* | 0.45µM* | · | 0.35µM* | 2.6µM*
Cc1cc(C)cc(N(CCC#N)C(=O)COC(=O)C2CCN(c3ccc(C(F)(F)F)cn3)CC2)c1 | -21% | -3% | -5% | · | -2% | -7%
Cc1ccc2[nH]c3ccccc3c(=O)c2c1 | ? | 17µM* | ? | · | 17% | 14%
Cn1c(=O)oc2cc(S(=O)(=O)NCCC(=O)NCc3ccc(F)cc3)ccc21 | -2% | -2% | 2% | -8% | -4% | 1%
COC(=O)c1ccc(OC)c(CN2CCCN(Cc3ccc(F)cc3)S2(=O)=O)c1 | 13µM* | 1% | 4% | · | -8% | -8%
CCCNC(=O)c1onc(CS(=O)(=O)c2cccc(OC)c2)c1C(=O)NCCC | 29% | -3% | -3% | · | -5% | -1%
COc1cccc(C(=O)Nc2cccc3ccccc23)c1 | 6% | -15% | 0% | · | 6% | 4%
Cn1c(=N)n(CC(=O)c2ccc(Br)s2)c2ccccc21 | ? | 8.5µM* | 9% | ? | ? | 2.5µM*
SMILES | ELG1 DNA repair | FLuc modulator | NPC1 promoter act | SMN2 splice enh | Rab9 promoter act | ELG1 genotox
O=C(Nc1cccc2c1CCCC2)c1ccco1 | -2% | -1% | -1% | 10% | 0% | 2%
O=C(Nc1ncc(Cc2cccc([N+](=O)[O-])c2)s1)c1ccco1 | 6% | ? | 23% | · | ? | 18%
COc1ccc(N2CCN(S(=O)(=O)c3ccc4c(c3)C(C(C)C)C(=O)N4)CC2)cc1 (configuration not stated) | · | -9% | · | · | · | ·
CCOC(=O)c1[nH]n(-c2ccc(Cl)cc2)c(=O)c1C | -7% | 4% | -2% | 2% | -4% | -5%
O=C1C(=O)N(C2CCS(=O)(=O)C2)C(c2cccc(O)c2)/C1=C(/O)c1ccc(Cl)cc1 (configuration not stated) | -5% | 0% | -2% | · | -2% | -1%
O=c1c2c(nc3cc(-c4ccccc4)[nH]n13)CCC2 | ? | 6µM* | 2.8µM* | 11µM* | ? | ?
O=C(Nc1ccc2nccnc2c1)Nc1ccccc1Cl | ? | ? | ? | · | ? | -2%
COc1ccc(OC)c(NC(=O)C2CCCCC2)c1 | 2% | -8% | -3% | 5% | -10% | 1%
CC1(C)Cc2nc3sc4c(=O)[nH]cnc4c3cc2CS1 | ? | 13µM* | 26% | ? | 14% | ?
O=C(NCc1cccnc1)Nc1ccc(Cl)c(Cl)c1 | ? | ? | 18% | · | ? | 11%
CCOC(=O)C1CNc2cc(S(=O)(=O)CC)ccc2O1 (configuration not stated) | ? | -3% | -4% | -7% | -7% | -3%
CCc1ccc2nc(NC(=O)C3CSC4(C)CCC(=O)N34)sc2c1 (configuration not stated) | ? | 12µM* | 15% | · | 9% | ?
COCCCNC(=O)c1sc2nc(C)c(C(=O)Nc3ccc(C)cc3C)c(-c3ccc(Cl)cc3)c2c1N | · | -11% | · | -7% | · | ·
CCC(=C(CC)c1ccc(O)cc1)c1ccc(O)cc1 | · | · | · | -24%[20.6 µM] | · | ·
O=C(Nc1ccc2c(c1)OCO2)c1cnc(Cl)c(Cl)c1 | ? | 7.6µM* | ? | · | 3.5µM* | 17%
O=S(=O)(NCCCSc1ccccc1)c1ccccc1F | 1% | 4% | -2% | · | -2% | -2%
CCOC(=O)c1sc(-c2ccccc2)nc1C | ? | 13µM* | -7% | 9% | 17% | ?
